CHT inh = inhibits the human high affinity choline transporter | Q9GZV3 | CHT-expressing cells, membrane potential dye, choline response; stronger effect = lower value | B-score at 10 µM | hit rate 0.86% among 310,000;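 active = B-score over 3 SD under the library average, and starting fluorescence ratio not unusually high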;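 note: choline stimulus applied at its EC90 after an EC20 pre-addition; B-score computed on integrated fluorescence ratio after choline addition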
ANO1 activ = activators or potentiators of mouse TMEM16A chloride channel | Q8BHY3 | HEK293 TMEM16A/YFP-H148Q/I152L, iodide quench fluorescence; stronger effect = lower value | B-score at 10 µM | hit rate 0.3% among 340,000 | AID 623877;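 active = fluorescence-ratio B-score plate-corrected deviation score at least 3 library SD below zero, with starting fluorescence score within 5 deviations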;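 note: channel opened by trigger with iodide after compound preincubation; score built on the fluorescence ratio of max minus min over baseline; more negative score means more quench and so TMEM16A activation or potentiation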
TMEM16A inh = mouse TMEM16A channel inhibition, primary screen. Q8BHY3. HEK293 TMEM16A/YFP iodide influx fluorescence, ionomycin. normalized B-score (activity score, 25-100; higher = stronger inhibition) at 10 µM. hit rate 1.2% among 310,000;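 active = ratio plate-corrected score three or more library SD toward inhibition, starting fluorescence score within five deviations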;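 note: score derived from kinetic fluorescence span divided by baseline fluorescence per well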
PHOSPHO1 block = blocks human PHOSPHO1 phosphatase activity; inhibition, % at 13.3 µM; AID 1565; Q8TCT1; recombinant PHOSPHO1, absorbance phosphatase assay; hit rate 1.1% among 290,000; in the data active = inhibition above about 60%
Target sequence (Q8TCT1 whole entry, looked up): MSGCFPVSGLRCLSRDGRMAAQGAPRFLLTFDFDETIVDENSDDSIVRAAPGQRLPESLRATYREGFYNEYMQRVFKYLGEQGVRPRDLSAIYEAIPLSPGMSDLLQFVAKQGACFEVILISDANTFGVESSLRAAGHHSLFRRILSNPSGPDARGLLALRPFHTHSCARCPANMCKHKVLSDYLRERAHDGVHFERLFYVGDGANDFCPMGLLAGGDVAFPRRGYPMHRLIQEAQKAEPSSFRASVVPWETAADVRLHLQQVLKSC
HDAC3 inh = human HDAC3 inhibition; O15379; recombinant HDAC3, fluorogenic peptide/trypsin coupled, fluorescence; inhibition, % at 8.3 µM; hit rate 0.15% among 320,000; AID 2718; in the data active = inhibition above about 26%, passing the limit was not always enough
CHT allo act = allosteric activators of human choline transporter CHT | Q9GZV3 | CHT-expressing cells, membrane potential dye, choline EC20; stronger effect = higher value; LV-AA mutant CHT in HEK293 cells | B-score at 10 µM | hit rate 0.49% among 310,000 | AID 488977;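 active = initial fluorescence not abnormally high and integrated response B-score, plate-corrected, over 3 SD above library mean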
CHT activ conf = confirmation of human choline transporter (CHT) activators; shares compounds with CHT allo act; CHT-expressing cells, membrane potential dye fluorescence (FDSS); % of choline EC20–EC90 response window; HEK293 expressing CHT LV-AA mutant; choline added at its EC20; activation, % at 10 µM; hit rate 91% among 2,500;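 active = primary screen active, with duplicate mean activation above negative control mean plus 3 SD, cut at about 11% in these data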
HEK293 MP dye = activity in parental HEK293 cells lacking CHT; shares compounds with CHT allo act; membrane potential dye fluorescence (FDSS); measured after EC20 choline addition; ratio readout change at 10 µM, hits read low; hit rate 62% among 2,500; AID 623908;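 active = duplicate-averaged ratio beyond 3 SD from buffer wells, up or down, though filed actives are nearly all decreases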
Active calls of the source: *; ! = not active in a repeat. The list is not random: actives were taken first. Their share in the collection is about 3.2%.

What do the screens show for `COc1ccc(C(=O)Nc2ccncc2)cc1OC`?
CHT inh: inactive; ANO1 activ: inactive; TMEM16A inh: inactive; PHOSPHO1 block: 24; HDAC3 inh: -2; CHT allo act: 8.2*; CHT activ conf: 39*; HEK293 MP dye: -50*

What do the screens show for `CCN(CC)c1nc(N)c2c(N)nc3c(c2c1C#N)CC(c1ccccc1)O3` (centres undefined)?
CHT inh: inactive; ANO1 activ: inactive; TMEM16A inh: inactive; PHOSPHO1 block: 7; HDAC3 inh: -2; CHT allo act: 6.5*; CHT activ conf: 26*; HEK293 MP dye: inactive

How did CCCC(CCC)C(=O)Nc1ccc2c(c1)N(C(=O)CCN1CCN(C)CC1)c1ccccc1CC2 do in these assays?
CHT inh: inactive; ANO1 activ: inactive; TMEM16A inh: inactive; PHOSPHO1 block: -3; HDAC3 inh: -6; CHT allo act: 6.8*; CHT activ conf: 19*; HEK293 MP dye: inactive

Results for CCCCCCCN1C(N(C)C)=NC[C@@H]1Cc1ccccc1 ?
CHT inh: inactive; ANO1 activ: inactive; TMEM16A inh: inactive; HDAC3 inh: 2; CHT allo act: 6.8*; CHT activ conf: 25*; HEK293 MP dye: inactive

How did O=C(NCc1nnc(SCC(=O)N2CCOCC2)o1)c1c(F)cccc1F do in these assays?
CHT inh: inactive; ANO1 activ: inactive; TMEM16A inh: inactive; PHOSPHO1 block: -15; HDAC3 inh: inconclusive; CHT allo act: inactive

What do the screens show for `COc1ccccc1C(=O)COC(=O)c1ccc(-n2cnnn2)cc1`?
CHT inh: inactive; ANO1 activ: inactive; TMEM16A inh: inactive; HDAC3 inh: 4; CHT allo act: inactive

What do the screens show for `O=C(COC(=O)CN=C1NS(=O)(=O)c2ccccc21)Nc1ccccc1OC(F)F`?
CHT inh: inactive; ANO1 activ: inactive; TMEM16A inh: inactive; PHOSPHO1 block: 4; HDAC3 inh: -5; CHT allo act: inactive

What do the screens show for `C=CCn1c(SCCN2CCCCC2)nc2c1c(=O)[nH]c(=O)n2C`?
CHT inh: inactive; ANO1 activ: inactive; TMEM16A inh: inactive; PHOSPHO1 block: 20; HDAC3 inh: 4; CHT allo act: 10*; CHT activ conf: 64*; HEK293 MP dye: -63*

What do the screens show for `CN(C)CCCn1c(NCc2ccc3c(c2)OCO3)nc2ccccc21`?
CHT inh: inactive; ANO1 activ: inactive; TMEM16A inh: inactive; PHOSPHO1 block: -3; HDAC3 inh: 8; CHT allo act: inactive; CHT activ conf: 35*; HEK293 MP dye: -50*

How did COc1cccc(C(=O)N2CCN(Cc3ccccn3)CC2)c1OC do in these assays?
CHT inh: inactive; ANO1 activ: inactive; TMEM16A inh: inactive; PHOSPHO1 block: 16; HDAC3 inh: -4; CHT allo act: inactive

What do the screens show for `Cc1cn2nc(N)c3ccccc3c2n1`?
CHT inh: inactive; ANO1 activ: inactive; TMEM16A inh: inactive; PHOSPHO1 block: -25; HDAC3 inh: -3; CHT allo act: inactive; CHT activ conf: 62*; HEK293 MP dye: -57*

What do the screens show for `CSc1nc(NCCCO)c2c3c(sc2n1)CN(C)CC3`?
CHT inh: inactive; ANO1 activ: inactive; TMEM16A inh: inactive; PHOSPHO1 block: 20; HDAC3 inh: -38; CHT allo act: inactive; CHT activ conf: 41*; HEK293 MP dye: -47*

What do the screens show for `COC(=O)CSc1nsc(SCC(=O)OC)n1`?
CHT inh: inactive; ANO1 activ: inactive; TMEM16A inh: inactive; PHOSPHO1 block: 18; HDAC3 inh: 3; CHT allo act: inactive

Screening data as filed in PubChem.
